Test results published in the supplement of paper PMC10127200.
Where a name gives a salt, the structure may show the parent alone.

test system: FB; assay: Euclidean distance of Cell Painting phenotypic profile (signed KS, 77 features) to DMSO centroid (dimensionless distance); 5 or 10 uM (library dependent); higher = stronger phenotypic change vs DMSO (phenoactivity); conditions: 48 h
Summary of the method: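 Five cancer lines, together with a healthy fibroblast line, received library compounds for 48 h at a library-dependent 10 or 5 uM and 0.1% DMSO final. Harmony then derived 77 features from confocal 20X images (9 fields/well) of the stained cells, scoring each as a signed Kolmogorov-Smirnov statistic against same-plate vehicle wells. After plate-position correction, correlation weighting and replicate averaging at the top dose, phenoactivity was taken as each profile's Euclidean distance to the median vehicle profile.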

| SMILES | Euclidean distance |
| --- | --- |
| CN(C)Cc1ccc(-c2nc3cccc4c3n2CCNC4=O)cc1 | 1.3 |
| C[C@@]1(c2cc(-c3cncnc3)c(F)cc2F)CCSC(N)=N1 | 1.09 |
| COCCOc1ccc2c(c1)ncn2-c1ccc2cccc(N3CCC(N)CC3)c2n1 | 3.61 |
| CCc1c(C(=O)NCCc2ccc(N3CCCCC3)cc2)[nH]c2ccc(Cl)cc12 | 1.21 |
| NS(=O)(=O)c1cc2c(cc1Cl)NCNS2(=O)=O [Hydrochlorothiazide] | 1.02 |
| COc1ccc(-c2cc(=S)ss2)cc1 [Anethole trithione] | 1.03 |
| CNC(=O)CN(CCN(CCN(CC(=O)[O-])CC(=O)NC)CC(=O)[O-])CC(=O)[O-].[Gd+3] [Gadodiamide] | 0.962 |
| Cc1ccc2c(=O)c3cccc(CC(=O)O)c3oc2c1C [DMXAA (Vadimezan)] | 1.4 |
| CCN(CC)CCOC(=O)C(c1ccccc1)c1ccccc1 [Adiphenine HCl] | 1.43 |
| C=CCc1cc(OC)c(O)c(C(=O)NCCO)c1 [Alibendol] | 0.938 |
| c1ccc(C2CN3CCSC3=N2)cc1 (single isomer, unassigned; (-)) [(-)-Tetramisole] | 0.965 |
| C=CCn1c(=O)c2cnc(Nc3ccc(N4CCN(C)CC4)cc3)nc2n1-c1cccc(C(C)(C)O)n1 | 3.63 |
| COc1cc(NS(=O)(=O)c2ccc(N)cc2)nc(OC)n1 [Sulphadimethoxine] | 1.62 |
| CC(C)C(=O)c1c(C(C)C)nn2ccccc12 [Ibudilast] | 0.71 |
| C[C@@H]1CN(CC(=O)Nc2ccc3c(c2)Cc2cccc(-c4cc(=O)cc(N5CCOCC5)o4)c2S3)C[C@H](C)O1 | 1.37 |
| O=C(NOCC(O)CO)c1cc(Br)c(F)c(F)c1Nc1ccc(I)cc1F (stereo not given) | 2.89 |
| Nc1cccc(-c2cc3c(Oc4cccc(O)c4)ncnc3[nH]2)c1 | 2.71 |
| NCCCCCC(=O)O | 1.67 |
| CC[C@H]1OC(=O)[C@H](C)[C@@H](O[C@H]2C[C@@](C)(OC)[C@@H](O)[C@H](C)O2)[C@H](C)[C@@H](O[C@@H]2O[C@H](C)C[C@H](N(C)C)[C@H]2O)[C@](C)(O)C[C@@H](C)/C(=N\OCOCCOC)[C@H](C)[C@@H](O)[C@]1(C)O [Roxithromycin] | 1.1 |
| COc1cc(Nc2nc3ccccc3nc2NS(=O)(=O)c2ccc(NC(=O)c3ccc(C)c(OC)c3)cc2)cc(OC)c1 | 0.743 |

| SMILES | Euclidean distance |
| --- | --- |
| O=C(O)Cc1ccccc1Nc1c(Cl)cccc1Cl [Diclofenac Sodium] | 1.14 |
| CCCCCCCCCCCCc1ccc(S(=O)(=O)Nc2nncs2)cc1 | 1.16 |
| CCCCOc1c(C(=O)c2c(F)cc(C)cc2F)c[nH]c2nncc1-2 | 1.37 |
| CCCNC(=O)Nc1ccc(Oc2ncnc3cc(OC)c(OC)cc23)cc1Cl | 2.36 |
| CS(=O)(=O)c1cccc(CNc2nc(Nc3ccc4c(c3)CCC(=O)N4)ncc2C(F)(F)F)c1 | 3.24 |
| CN(C)Cc1cccc(N/C(=C2\C(=O)Nc3cc(C(N)=O)ccc32)c2ccccc2)c1 | 2.56 |
| CC(C)C[C@@H](C(=O)N[C@H](C(=O)OC1CCCC1)c1ccccc1)[C@H](O)C(=O)NO [Tosedostat (CHR2797)] | 1.15 |
| CC(C)[C@H](O)C(=O)N[C@@H](C)C(=O)N[C@@H]1C(=O)N(C)CCc2ccccc21 | 1.22 |
| N=c1ccn2c(n1)O[C@H]1[C@H](O)[C@@H](CO)O[C@H]12 [Cyclocytidine HCl] | 3.66 |
| O=NN(CCCl)C(=O)NCCCl [Carmustine] | 0.896 |
| CC(C)c1cnn2c(NCc3ccccc3)cc(NCCCCCCN)nc12 | 0.961 |
| CN(C)Cc1cccc(N=C(c2ccccc2)c2c(O)[nH]c3cc(C(=O)N(C)C)ccc23)c1 | 3.16 |
| O=S(=O)(NCCNC/C=C/c1ccc(Br)cc1)c1cccc2cnccc12 | 1.3 |
| CCOC(=O)[C@H](CCc1ccccc1)N[C@H]1CCCN2CCC[C@@H](C(=O)O)N2C1=O [Cilazapril Monohydrate] | 1.03 |
| Cc1cc(NC(=O)Nc2ccc(N(C)C)cc2)c2cc(F)cc(F)c2n1 | 0.943 |
| Cc1ccc(-n2nc(C(C)(C)C)cc2NC(=O)Nc2ccc(OCCN3CCOCC3)c3ccccc23)cc1 [BIRB 796 (Doramapimod)] | 1.38 |
| C[C@]1(O)C[C@@H](c2nc(-c3ccc4ccc(-c5ccccc5)nc4c3)c3c(N)nccn32)C1 [OSI-906 (Linsitinib)] | 1.19 |
| Clc1ccc(C2(c3ccc(-c4cn[nH]c4)cc3)CCNCC2)cc1 | 4.67 |
| N=C(N)c1ccc(OCCCCCOc2ccc(C(=N)N)cc2)cc1 [Pentamidine] | 0.958 |
| CC(C)OC(=O)CCC/C=C\C[C@@H]1[C@@H](/C=C/[C@@H](O)COc2cccc(C(F)(F)F)c2)[C@H](O)C[C@@H]1O [Travoprost] | 1.11 |
